Only some compounds are listed: those with a hit (about 0.87% of all), similar ones and a draw of the others.
GCN5L2 inh: qHTS Assay for Inhibitors of GCN5L2; Histone acetyltransferase KAT2A (Homo sapiens), Q92830; 390,000 tested, 0.21% active; Potency, µM (top dose mostly 58.9 µM), for the others: at the top dose activity change, negative = inhibition, most hits filed as inhibitors; GCN5L2 HAT assay, ThioGlo1 CoA-SH fluorescence
Target sequence (Q92830 whole entry, looked up): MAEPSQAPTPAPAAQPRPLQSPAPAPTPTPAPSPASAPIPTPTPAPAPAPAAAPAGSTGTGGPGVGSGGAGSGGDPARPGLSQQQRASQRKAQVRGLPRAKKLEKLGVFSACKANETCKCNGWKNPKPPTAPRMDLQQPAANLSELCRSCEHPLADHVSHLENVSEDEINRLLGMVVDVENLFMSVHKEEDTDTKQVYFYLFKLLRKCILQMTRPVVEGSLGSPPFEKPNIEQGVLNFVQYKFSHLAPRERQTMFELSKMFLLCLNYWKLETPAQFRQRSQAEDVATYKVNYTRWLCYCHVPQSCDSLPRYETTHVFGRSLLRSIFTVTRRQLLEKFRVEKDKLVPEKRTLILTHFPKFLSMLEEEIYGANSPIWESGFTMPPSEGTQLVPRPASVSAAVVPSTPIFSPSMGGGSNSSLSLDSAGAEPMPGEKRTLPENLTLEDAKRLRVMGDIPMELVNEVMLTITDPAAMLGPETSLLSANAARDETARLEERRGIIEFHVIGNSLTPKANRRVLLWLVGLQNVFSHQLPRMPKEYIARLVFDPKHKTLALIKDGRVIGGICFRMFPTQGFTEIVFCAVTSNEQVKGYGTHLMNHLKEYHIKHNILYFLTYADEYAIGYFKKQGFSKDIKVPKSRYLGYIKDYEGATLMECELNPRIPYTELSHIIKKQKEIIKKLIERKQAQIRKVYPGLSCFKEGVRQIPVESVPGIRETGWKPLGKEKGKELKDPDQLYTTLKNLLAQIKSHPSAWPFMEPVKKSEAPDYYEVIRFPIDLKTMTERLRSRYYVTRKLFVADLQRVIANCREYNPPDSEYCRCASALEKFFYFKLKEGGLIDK
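GCN5L2 (20nM final) in 50mM HEPES, 0.1mM EDTA pH 7.5, 0.01% Tween-20 was preincubated 15 min at room temperature with compound, then given ThioGlo1 (50uM), H3(1-25) peptide (75uM) and acetyl-CoA (70uM); CoA-thiol fluorescence (Ex340/Em540) was read at 0 and 20 min.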
RECQ1 helicase: qHTS Assay for Inhibitors of RecQ-Like Dna Helicase 1 (RECQ1); Potency, µM (top dose mostly 57.3 µM), inactives show at the highest dose activity, negative = inhibition, usual class: inhibitors; 240,000 tested, 0.54% active; RECQ1 DNA unwinding, red fluorescence kinetic read; AID 2549, 2010;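 also: plate controls were vehicle for no effect and no enzyme for full effect; nearly all actives have a fitted effect of over 30% in size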
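50 nM RECQ1T1 preincubated 15 min with compound in Tris pH 8.0 buffer with MgCl2, DTT, Tween-20 and 2.5 ug/ml poly(dI-dC); started with 200 nM TAMRA/BHQ-2 forked duplex and 2 mM ATP. Unwinding read as fluorescence (525/598 nm), two reads 2 h apart.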
TDP1 block: qHTS Assay for Inhibitors of Tyrosyl-DNA Phosphodiesterase (TDP1); Tyrosyl-DNA phosphodiesterase 1 (Homo sapiens), Q9NUW8; recombinant TDP1, AlphaScreen DNA substrate cleavage; Potency, µM (series often up to 130 µM), inactives show at the highest dose activity change, negative = inhibition, usual class: inhibitors; 350,000 tested, 0.28% active; also: nearly all actives have a fitted effect of over 40% in size
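Steps: enzyme plus compound, 15 min RT; add biotin/phosphotyrosine-FITC oligonucleotide (15 nM final), react 5 min; add donor/acceptor beads (10 ug/ml final), 10 min; read AlphaScreen. Tdp1 at 1 nM final.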
APE1 inh-1: qHTS Assay for Inhibitors of the Human Apurinic/apyrimidinic Endonuclease 1 (APE1) | DNA repair nuclease/redox regulator APEX1 (Homo sapiens), P27695 | Potency, µM (top dose mostly 65.8 µM), inactives show top-dose activity change, negative = inhibition, usual class: inhibitors | 350,000 tested, 0.35% active | recombinant APE1, TAMRA/BHQ-2 abasic DNA cleavage fluorescence | AID 2517, 2012;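 also: plate controls were vehicle for no effect and reference inhibitor for full effect; nearly all actives have a fitted effect of over 55% in size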
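Compound pre-exposure to 0.75 nM APE1, 15 min at ambient temperature. Reaction initiated with 50 nM TAMRA/BHQ-2 THF substrate, read immediately in kinetic mode, 525 nm excitation, 598 nm emission.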
BLM inh: qHTS Assay for Inhibitors of Bloom's syndrome helicase (BLM); RecQ-like DNA helicase BLM (Homo sapiens), P54132; recombinant BLM DNA unwinding, fluorescence dequenching; Potency, µM (series often up to 56.1 µM), for inactives: at the highest dose activity change, negative = inhibition, actives largely listed as inhibitors; 350,000 tested, 0.2% active; AID 2528, 2010;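 also: plate controls were vehicle for no effect and no enzyme for full effect; nearly all actives have a fitted effect of over 35% in size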
RGS4 inh: Inhibitors of Regulator of G Protein Signaling (RGS) 4: qHTS; Regulator of G-protein signaling 4 (Homo sapiens), P49798; Potency, µM (doses to about 114 µM), without a hit: at the top dose activity change, negative = inhibition, most hits filed as inhibitors; 390,000 tested, 0.039% active; Transcreener GDP fluorescence polarization, RGS4-accelerated GTP hydrolysis; also: nearly all actives have a fitted effect of over 75% in size
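MLSMR compounds (23 nl, pin-transferred) preincubated 10 min at room temperature with a 500nM (2x) first reagent, then RGS4 at 900nM (2x) plus Transcreener GDP mix added; fluorescence polarization (620/688 nm) read before and after 90 min at 30 °C.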
APE1 dye cs: Counterscreen for APE1 Inhibitors: Fluorescent Dye Displacement Assay. shares compounds with APE1 inh-1. DNA fluorescent dye displacement counterscreen, fluorescence. Potency, µM (top dose mostly 28.5 µM), for the others: top-dose activity change, negative = inhibition, actives largely listed as inhibitors. 480 tested, 7% active. AID 2564, 2010;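 also: loss of thiazole orange fluorescence as the dye is displaced from duplex DNA; 0% = ThO with dsDNA and no compound and -100% = ThO without dsDNA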
EndoIV counter: Counterscreen for APE1 Inhibitors: qHTS Assay for Inhibitors of Endonuclease IV; shares compounds with APE1 inh-1; E. coli Endo IV, fluorogenic AP-site DNA cleavage; Potency, µM (titrated, usually from 27.1 µM), for the others: at the top dose activity change, negative = inhibition, actives largely listed as inhibitors; 560 tested, 4% active; AID 2565, 2010;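 also: plate controls were uninhibited enzyme wells for no effect and no enzyme buffer wells for full effect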
APE1 inh-2: Confirmation qHTS Assay for Inhibitors of the Human Apurinic/apyrimidinic Endonuclease 1 (APE1). shares compounds with APE1 inh-1. purified APE1, fluorogenic abasic-site DNA cleavage. Potency, µM (series often up to 57.1 µM), without a hit: at the highest dose activity change, negative = inhibition, actives largely listed as inhibitors. 750 tested, 44% active. AID 2572, 2010; also: nearly all actives have a fitted effect of over 30% in size
APE1 FP inh: qHTS FP-Based Assay for Inhibitors of the Human Apurinic/apyrimidinic Endonuclease 1 (APE1). shares compounds with APE1 inh-1. AID 2573, 2010. Potency, µM (highest dose often 28.5 µM), without a hit: at the highest dose activity, negative = inhibition, most hits filed as inhibitors. APE1 binding to TAMRA-labelled double-stranded DNA, fluorescence polarization displacement. 480 tested, 7% active
An asterisk follows results filed as active; i = inactive; ? = inconclusive; nt = not tested or not shown; [ ] = dose if it differs, or a comment. Calls follow the shape of the dose curve; as a rule, active = well fitted curve in the direction sought with a large enough effect; inconclusive = small, poorly fitted or top-dose-only effect, or another doubt; inactive = no such curve, though single readings can be large; an effect the other way counts as inactive or inconclusive. Unless noted, % is scaled to controls: 0 for no effect and ±100 for the full control effect; potency is read from the fitted curve at half-maximal effect.

SMILES	GCN5L2 inh	RECQ1 helicase	TDP1 block	APE1 inh-1	BLM inh	RGS4 inh	APE1 dye cs	EndoIV counter	APE1 inh-2	APE1 FP inh
C=C(C)C(=O)OCCCCCCOc1ccc(C(=O)O)cc1	1.0%	-3.5%	25.1µM*	-2.7%	-15.5%	-51.9%	nt	nt	?	nt
CC(=O)N[C@H]1C(O[C@@H]2O[C@H](C[C@@H](O)[C@H]3O[C@@H](N4CCC(=O)NC4=O)[C@H](O)[C@@H]3O)[C@H](O)[C@H](O)[C@H]2NC(=O)/C=C/CCCCCCCCCCC(C)C)OC(CO)[C@@H](O)[C@@H]1O (stereo partly drawn)	-3.3%	-8.6%	12.2%	7.94µM*	-9.0%	nt	103.3%[57.1 µM]	11.0%[57.1 µM]	2.51µM*	-57.1%[57.1 µM]
O=C(c1ccccc1O)N(Cc1cccs1)Cc1cccs1	nt	nt	-3.8%	nt	nt	nt	nt	nt	nt	nt
Cn1cc(/C=C2\SC(=S)N(NC(=O)c3cccc(Cl)c3)C2=O)c2ccccc21	?	11.1%	nt	-0.3%	-5.1%	-0.1%[11.4 µM]	nt	nt	nt	nt
COCCn1c(C)cc(C(=O)CSc2n[nH]c(N)n2)c1C	-17.8%	-23.0%	nt	31.6µM*	-14.2%	8.6%	-1.0%	8.1%	-6.7%[24.4 µM]	-1.4%
Cc1ccc(-c2csc(NC(=O)CSc3nc4ccccc4[nH]3)n2)cc1	34.4%	-8.4%	4.2%	-0.5%	-3.7%	-29.3%	nt	nt	nt	nt
CCN(CC)CCNc1ccc(CO)c2sc3ccccc3c(=O)c12	-3.5%	-1.1%	13.6%[56.1 µM]	?	82.8%	1.8%	7.94µM*	-13.9%[57.1 µM]	15.8µM*	-56.1%[57.1 µM]
CCOc1ccc(S(=O)(=O)N2CCN(c3nc(-c4ccccc4)nc4ccccc34)CC2)cc1OCC	nt	nt	0.0%	nt	nt	-16.2%	nt	nt	nt	nt
CCCCCCC/C=C\CCCCCCCCC(=O)O	8.91µM*	?	-12.4%[56.1 µM]	0.3%	nt	23.8µM*	nt	-22.3%[57.1 µM]	-66.9%	nt
CCn1cc(C(=O)NCc2ccco2)c(=O)c2cc(F)c(N3CCN(C(=O)c4ccco4)CC3)cc21	-17.0%	-26.0%	39.8µM*	?	-21.5%	-5.3%	nt	nt	?	nt
O=C(O)c1ccc(-c2ccc(/C=C3\NC(=O)N(Cc4ccc(Cl)cc4)C3=O)o2)cc1Cl	-15.8%	?	?	?	29.8%	-41.6%	nt	nt	15.8µM*	nt
OCC1OC([S-])[C@H](O)C(O)C1O.[Au+] (stereo partly drawn)	11.2µM*	-4.0%	?	nt	?	nt	nt	11.0%[57.1 µM]	12.6µM*	nt
COc1ccc(C(CC(=O)N2CCN(c3ccccc3)CC2)c2c(OC)cc(OC)c3c(-c4ccccc4)cc(=O)oc23)cc1 (stereo not drawn)	-23.9%	?	nt	?	2.1%	nt	52.2%	?	5.62µM*	7.8%
CCOC(=O)CC(=O)CSc1nc(CC)c(C)cc1C#N	1.7%	8.2%	70.8µM*	7.0%	1.0%	-16.2%	nt	nt	-28.2%	nt
O=S1(=O)N=C(Oc2ccc(Br)cc2)c2ccccc21	nt	nt	2.2%	nt	nt	nt	nt	nt	nt	nt
Cc1nc(-c2ccc(O)c(O)c2)cs1	-6.6%[0.501 µM]	?	2.2%	3.16µM*	0.5%	-25.9%	0.7%	183.4%	-8.0%[24.4 µM]	-3.4%
CN1C(=O)C2CCCCN2c2ccc(C(=O)NCc3ccccc3Br)cc21 (stereo not drawn)	0.0%	nt	6.5%	nt	-2.5%	-4.4%	nt	nt	nt	nt
CCC(C)C(=O)OCC1(c2ccc(C)cc2OC(=O)C(C)C)CO1 (stereo not drawn)	-16.5%	-13.7%	nt	?	-12.1%	9.0%	?	-9.2%	11.2µM*	?
Cn1c(Cn2nnc3ccccc32)nnc1SCC(=O)N1c2ccccc2CCc2ccccc21	-11.5%	-2.0%	4.2%	?	-2.9%	6.7%	nt	nt	nt	nt
CS(=O)(=O)C1=NSC2=NC(=O)/C(=C\c3cccn3-c3ccc(Cl)cc3)C(=N)N21	-22.9%	-19.5%	79.4µM*	?	?	-27.1%	nt	nt	14.1µM*	nt
C#CCOc1ccc(-c2no[n+]([O-])c2C#N)cc1	nt	nt	nt	-9.3%	nt	nt	nt	nt	nt	nt
C=CCn1c(SCC(=O)c2ccc(O)c(O)c2)nnc1-c1cccc(C)c1	-10.9%	nt	0.4%	-6.2%	nt	-14.6%	nt	nt	nt	nt
CC(=O)Nc1ccc(C(=O)Nc2nc(-c3cccnc3)cs2)cc1	-9.3%	-10.8%	70.8µM*	5.2%	-3.8%	?	nt	nt	-22.5%	nt

High-throughput results: PubChem, National Center for Advancing Translational Sciences (NCATS)
